An excerpt weighted towards active compounds, which were near 4.3% of everything screened.
Peg3 prom inh – reduces Peg3 promoter-driven luciferase expression in HeLa. 1.7% of 360,000 active. inhibition, % at 20 µM. HeLa PEG-Prom luciferase reporter, luminescence, overnight. AID 588405;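 active = inhibition of at least 50% at 20 µM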
CF NFkB inh – blocks PAF-induced NF-kB reporter in cystic fibrosis cells; KKLEB NF-kB-GFP reporter, GFP fluorescence overnight; inhibition, % at 5 µM; 0.86% of 360,000 active; AID 588850;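 active = at least 50% inhibition at 5 µM, scaled per plate between neutral and stimulator controls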;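 note: PAF is a Pseudomonas aeruginosa culture filtrate used as stimulus; plate controls were PAF-stimulated DMSO wells for no effect and unstimulated DMSO wells for full effect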
CHOP inh – CHOP inhibition in unfolded protein response | CHO-K1 CHOP-promoter luciferase, tunicamycin-induced, 15-18 h | inhibition, % at 10 µM | 3.8% of 220,000 active;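 active = compounds that reduced the stress-induced luciferase reporter signal by more than about 70% of percent inhibition, limit read from the data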;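 note: 0% = tunicamycin plus vehicle and 100% = wells without tunicamycin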
HIF-2a inh – blocks HIF-2a reporter activity; 786-0 RCC cells HIF-2a reporter, luciferase luminescence, overnight; inhibition, % at 18.8 µM; 0.72% of 360,000 active;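 active = inhibition of the luminescence signal of 40% or more relative to plate controls, in a single-dose primary screen at 18.75 µM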
TRPM1 prom inh – reduces MITF-dependent TRPM1 promoter luciferase signal. 0.83% of 330,000 active. SK-MEL-5 TRPM1 promoter luciferase, 24 h. AID 488899. inhibition, % at 12.5 µM;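 active = mean inhibition across replicates of 60% or more, whatever share of single replicates reaches that level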
KKLEB tox – counter-screen for CF NF-kB inhibitors: cytotoxicity. activity change (cytotoxicity), % at 5 µM. 0.36% of 360,000 active. KKLEB CF airway cells viability, ATPlite luminescence, overnight; hits give low values; cells stimulated with P. aeruginosa culture filtrate;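 active = corrected activity change at or below -50% at 5 µM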
* = called active by the depositor; . = not tested or not shown.

SMILES	Peg3 prom inh	CF NFkB inh	CHOP inh	HIF-2a inh	TRPM1 prom inh	KKLEB tox
O=C1CC/C=C\C[C@@H](CC(=O)N(CCO)Cc2ccccc2)C(=O)N[C@H](Cc2c[nH]c3ccccc23)CO1	10.4	-19.1	.	10.9	7.6	10.0
O=C1c2cccc3cccc(c23)C(=O)N1CC1CCN(CC(O)COc2ccc3ccccc3c2)CC1 (stereo unspecified)	100.5*	20.4	.	-4.7	8.5	-14.9
Cc1cc(C)nc(N2CCCC(C(=O)NCc3cccc(C(F)(F)F)c3)C2)n1 (stereo unspecified)	16.2	-1.9	82.9*	14.2	3.7	4.0
O=C(NCc1ccccc1F)c1ccc(S(=O)(=O)N2CCCC2)cc1	2.2	7.6	.	3.2	.	1.2
Cc1ccc(-c2cc3nc(-c4ccc(Br)cc4)cc(N)n3n2)cc1	-20.3	-6.6	52.0	-33.6	14.0	-1.2
Cc1c(CN2CCC(Oc3ccc(C(=O)N4CCCCC4)cc3)CC2)cnn1C	8.0	-17.3	.	6.7	-6.2	11.2
Nc1cc(C(=O)OCC(=O)NCCNC(=O)COC(=O)c2ccc(Cl)c(N)c2)ccc1Cl	10.3	-6.1	.	9.0	10.2	14.2
O=C1C(=Cc2ccccn2)CCc2ccccc21	-72.0	61.4*	.	-76.6	.	-5.4
O=C(Cn1nnc(-c2ccccc2)n1)OCc1ccccc1	-1.6	-4.3	76.1*	7.8	6.9	-0.9
Cc1ccc(S(=O)(=O)N2CCC(C(=O)N/N=C/c3cccnc3)CC2)cc1	51.5*	11.7	-17.7	17.6	7.5	-15.9
CC(=O)N[C@H]1[C@H](OC2CCCCC2)O[C@H](COC(C)=O)[C@@H](OC(C)=O)[C@@H]1OC(C)=O	9.7	-9.9	.	19.3	0.5	6.5
CC1=C(/C=C/C(=O)O)C(C)(C)CCC1	10.1	7.6	12.4	4.0	4.8	-16.3
O=C(c1ccc2c(c1)OCO2)N1CCC2(CC1)Oc1ccc(Cl)cc1C(=O)C21CC(c2ccc(Cl)cc2)=NO1 (stereo unspecified)	.	.	-15.8	.	.	.
Cc1cc(C)c(S(=O)(=O)c2cccc(Br)c2C)c(Cl)n1	11.4	3.7	.	29.5	-12.0	3.6
CCOc1ccc(S(=O)(=O)N2CCC(C(=O)NCc3ccccc3CN3CCCC3)CC2)cc1	-12.4	-18.0	.	7.3	-11.7	-4.2
O=C(CSc1nc2c(cnn2-c2ccccc2)c(=O)[nH]1)N1CCOCC1	3.2	-8.3	-6.0	15.6	-2.0	6.0
COc1ccc(OC)c(N/C=C/C(=O)c2ccccc2)c1	73.2*	-17.3	.	63.0*	52.7	-88.4*
O=C1NN(c2cccc(Br)c2)C(=O)/C1=C\c1ccc(O)cc1	-1.7	-0.3	.	20.6	8.0	6.3
Cc1cccc(OCC(O)Cn2c(=N)n(CCN3CCCCC3)c3ccccc32)c1 (stereo unspecified)	94.9*	13.8	-22.4	24.6	79.1*	-13.9
COc1ccc(-n2nc3c(N4CCC(C(=O)NCC(C)c5ccccc5)CC4)nnc(C)c3c2C)cc1 (stereo unspecified)	74.6*	12.7	.	11.3	68.2*	-4.5
COC(=O)c1cnc(SCc2ccc(Cl)cc2)n1C	-147.6	-13.7	75.3*	-231.8	-27.8	7.0
O=C(CSc1nnc(SCc2ccc(Cl)cc2)s1)N/N=C/c1ccc(Cl)cc1Cl	-18.7	-13.8	73.3*	6.7	-7.0	3.3
COc1ccccc1/C=C1\CCCC2=C1Nc1nnnn1C2c1ccccc1OC (stereo unspecified)	101.3*	45.6	83.6*	26.3	49.8	-12.5
CCOC(=O)c1nnn(-c2nc(OC)nc(N3CCCCC3)n2)c1-c1ccccc1	.	.	66.5	.	.	.
C[C@@H]1CN([C@@H](C)CO)C(=O)Cc2cc(NC(=O)Nc3ccc(C(F)(F)F)cc3)ccc2O[C@@H]1CN(C)S(=O)(=O)c1ccc(Cl)cc1	59.9*	26.2	.	-15.3	47.1	-5.3
SMILES	Peg3 prom inh	CF NFkB inh	CHOP inh	HIF-2a inh	TRPM1 prom inh	KKLEB tox
Cc1ccc(CN2CCN(CCCn3cnc4c(OCc5ccccc5)ncnc43)CC2)cc1	-8.0	-1.6	.	-36.3	10.5	-13.6
CC(=O)c1ccc(OCC(=O)NC(=O)NC2CCCCC2)cc1	0.9	-8.9	.	6.3	17.9	-12.3
CCOC(=O)N1CCN(Cc2nc(N)nc(Nc3ccc(Oc4ccccc4)cc3)n2)CC1	9.8	18.5	74.3*	-59.1	15.3	4.3
N#Cc1cc(C(=O)c2cc(Cl)ccc2O)cn(-c2ccccc2)c1=O	13.9	9.1	14.4	4.8	-17.2	-6.8
Cc1ccc(CN2CC(C(=O)NCCC3=CCCCC3)CC2=O)cc1 (stereo unspecified)	4.2	17.6	.	6.2	1.3	-15.2
C=C1C(=O)[C@]23C[C@H]1CCC2[C@@]1(C)C(C[C@@H]3O)[C@](C)(C(=O)O)C[C@H](O)[C@@H]1O (stereo partly specified)	-0.8	-12.0	.	7.9	.	15.9
CCN(CC)c1ccc(S(=O)(=O)N2CCOCC2)cc1NC(=O)CSc1ccccc1	18.6	-13.9	.	7.0	0.6	-1.3
COCCN1C[C@@H](CO)O[C@@H](n2cnc3c(NCCN(C)C)ncnc32)C1	-5.1	-6.0	.	6.7	.	8.4
CCC(=O)c1ccc(N2CCN(C(=O)c3ccc(Br)cc3)CC2)c(F)c1	28.6	-17.8	84.6*	3.4	2.0	5.8
O=S1(=O)C[C@H](N2CC[C@@H](O)C2)[C@@H](COCc2ccccc2)N1	-4.3	13.1	.	17.9	.	3.1
Cc1ccc(-n2nnnc2-c2nc3ccccc3s2)cc1	-18.2	8.1	33.4	-75.8	-2.1	3.1
CCCCOc1ccccc1C(=O)N(Cc1ccco1)C1CCS(=O)(=O)C1 (stereo unspecified)	7.7	9.8	.	13.5	-5.5	-1.4
CCc1ccc(N(CC(=O)Nc2nc3ccc(C)cc3s2)S(=O)(=O)c2c(C)noc2C)cc1	44.9	6.5	82.6*	3.1	-13.0	-1.4
CCOc1cc(CNC(C)(C)CO)cc(Br)c1OCc1ccc(Cl)cc1Cl	58.0*	20.6	92.4*	-25.5	-5.0	-13.9
COc1ccc(C[C@H]2CN3C(=NC[C@@H]3C(C)C)N2C[C@H](C)NC(=O)c2ccc(C)c(Br)c2)cc1	16.4	-5.4	31.6	4.6	-13.5	-4.4
Cc1ccccc1NC(=O)Nc1nnc(Cc2ccc([N+](=O)[O-])cc2)s1	24.4	4.3	90.8*	8.0	14.0	-30.5
O=Cc1ccc(OC(=O)c2cc(Cl)nc3ccccc23)cc1	28.7	-20.4	84.8*	12.5	-3.1	8.0
CCC(=O)N(C1=C(NC)C(=O)c2ccccc2C1=O)C(C)C	30.4	5.9	16.8	9.4	35.1	0.1
COc1cc(NC(=O)COc2ccc(-n3cnnn3)cc2)c(OC)cc1Cl	59.0*	36.9	61.0	13.6	10.8	-49.0
Cc1ccccc1OCC(=O)N/N=C/c1ccc([N+](=O)[O-])o1	6.8	0.1	-37.8	-7.5	78.9*	-0.7
CC(C)Oc1ccccc1/C=N/Nc1ccccc1[N+](=O)[O-]	-45.2	-11.3	75.9*	-45.0	-73.3	16.5
COc1cccc(-c2cc(NC=O)c3ncc(-c4ccc(OC)c(OC)c4)n3c2)c1	48.9	34.3	.	-74.6	.	-22.1
Clc1ccc2nc(-c3cccc(SC4CCCCC4)c3)c(NCc3ccccc3)n2c1	-16.8	13.5	.	-36.2	-1.9	-9.7
CS(=O)(=O)c1ccc(-c2csc(C(O)(c3ccccc3)C(F)(F)F)n2)cc1 (stereo unspecified)	11.3	1.0	.	24.0	.	7.5
COC(=O)C1=C(C)NC2=C(C(=O)CC(c3cccs3)C2)C1c1ccsc1 (stereo unspecified)	35.5	27.9	22.7	22.3	20.6	4.3
C/C(=N\NC(=O)CNc1cccc(C(F)(F)F)c1)c1cccc(Br)c1	-12.0	15.1	68.1	-42.1	-12.5	-18.6
